# The list is not random: actives were taken first. Their share in the collection is about 10%.
# Six1-Eya2 blk: inhibitors of human Six1/Eya2 interaction; Q15475+O00167; AlphaScreen GST-Six1/His-Eya2 binding, biochemical; stronger effect = lower value; activity change, % (concentration not given with the values); actives 0.56% (n = 360,000); in the data active = activity change below about -65%; inconclusive = mostly about -30% to -63%; note: % is set by controls: 0 for no effect and ±100 for the full control effect
#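 Compounds are tested against tagged Six1 and Eya2 proteins bridged by glutathione donor and nickel acceptor beads; after a one-hour incubation at 37 °C without light, AlphaScreen emission is recorded.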
# JMJD2A Tudor: blocks the human JMJD2A Tudor domain | O75164 | AlphaScreen JMJD2A-Tudor / H3K4me3 peptide binding | Potency, µM (doses to about 114 µM), without a hit: top-dose activity change, negative = inhibition, hits mostly inhibitors | actives 4.4% (n = 390,000); note: potency is the fitted concentration of half-maximal effect; % is set by controls: 0 for no effect and ±100 for the full control effect; nearly all actives have a fitted effect of over 50% in size
# CtBP-E1A blk: inhibitors of CtBP/E1A interaction. AlphaScreen GST-E1A/His-CtBP binding, 1536-well; stronger effect = lower value. activity change, % (test concentration not listed). actives 0.49% (n = 340,000). AID 651724; in the data active = activity change below about -65%; inconclusive = mostly about -30% to -63%; note: % is set by controls: 0 for no effect and ±100 for the full control effect
#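 In 5 uL wells, 23 nL compound meets equimolar GST-E1A and His-CtBP (5X stock 125 nM each) for 2 h, 37 °C. Beads (5X, 50 ug/mL) then 1 h, 37 °C, dark.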
# HP1b chromo inh: blocks HP1-beta chromodomain binding to methylated histone tails; AlphaScreen HP1-beta / biotin-H3K9me3 peptide binding; Potency, µM (top dose mostly 114 µM), for the others: at the top dose activity change, negative = inhibition, actives largely listed as inhibitors; actives 0.56% (n = 390,000); AID 540317; note: potency is the fitted concentration of half-maximal effect; nearly all actives have a fitted effect of over 70% in size
# Target sequence (P83916 whole entry, looked up): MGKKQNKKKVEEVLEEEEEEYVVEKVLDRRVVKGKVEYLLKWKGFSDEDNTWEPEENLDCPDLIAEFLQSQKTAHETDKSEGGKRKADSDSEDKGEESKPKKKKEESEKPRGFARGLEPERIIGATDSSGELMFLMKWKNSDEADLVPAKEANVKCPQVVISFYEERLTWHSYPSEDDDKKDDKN
#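 AlphaScreen: HP1-beta (50 nM) preformed 30 min with biotin-H3(1-18)K9me3 peptide (50 nM) in PBS pH 7.4, 0.01% Tween-20. Compound added for 30 min at RT, then streptavidin donor/nickel chelate acceptor beads (10 ug/mL) for 30 min.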
# G9a block: G9a (human) methyltransferase inhibition; G9a H3K9 monomethylation, AlphaScreen, 2 h; Potency, µM (doses to about 102 µM), inactives show top-dose activity, negative = inhibition, most hits filed as inhibitors; actives 8.8% (n = 350,000); note: potency is the fitted concentration of half-maximal effect; % is set by controls: 0 for no effect and ±100 for the full control effect; nearly all actives have a fitted effect of over 75% in size
# Target sequence (Q96KQ7 913-1193 limits assumed): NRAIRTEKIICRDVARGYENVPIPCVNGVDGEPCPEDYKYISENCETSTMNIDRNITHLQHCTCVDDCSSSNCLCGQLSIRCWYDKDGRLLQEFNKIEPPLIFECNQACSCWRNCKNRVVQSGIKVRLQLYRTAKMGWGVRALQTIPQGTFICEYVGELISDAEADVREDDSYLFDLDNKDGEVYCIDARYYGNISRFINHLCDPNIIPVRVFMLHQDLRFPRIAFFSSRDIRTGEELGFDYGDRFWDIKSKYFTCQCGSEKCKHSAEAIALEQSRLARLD
#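 Enzyme 20 nM + cpd, 15 min RT; add b-H3K9 pep 500 nM / SAM 20 uM; 2 h RT; anti-H3K9me1 Ab 0.5 ug/mL + SA donor / anti-rabbit acceptor beads 20 ug/mL each, 10 min; AlphaScreen read.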
# BAZ2B block: BAZ2B (human) inhibition. AlphaScreen BAZ2B-H3K14Ac peptide displacement. Potency, µM (highest dose often 114 µM), for the others: top-dose activity change, negative = inhibition, actives largely listed as inhibitors. actives 4.4% (n = 360,000). AID 504333; note: potency is the fitted concentration of half-maximal effect; % is set by controls: 0 for no effect and ±100 for the full control effect; nearly all actives have a fitted effect of over 60% in size
#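 BAZ2B 50 nM plus b-H3(5-23)K14Ac 50 nM, PBS pH 7.4/0.01% Tween-20, 30 min RT; compound added (max 110 uM), 30 min RT; streptavidin donor/Ni-chelate acceptor beads 10 ug/mL final, 20 min dark; AlphaScreen read.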
# * hit, by the source's call; ? = inconclusive; . = no result given; [ ] = dose if it differs, or a comment. Unless noted, calls come from the whole dose curve; as a rule, active = well fitted inhibition curve with a large enough effect; inconclusive = small, poorly fitted or top-dose-only effect; inactive = no such curve, though single readings can be large or run the other way.
SMILES,Six1-Eya2 blk,JMJD2A Tudor,CtBP-E1A blk,HP1b chromo inh,G9a block,BAZ2B block
CCOc1ccc(NC(=O)CCN2C(=O)c3cccc([N+](=O)[O-])c3C2=O)cc1,-8,-12%,.,16%,.,-35%
COc1cc(/C=N/Nc2ccc(Cl)c(C(=O)O)c2)ccc1OC(=O)c1ccco1,0,-14%,1,8%,22µM*,?
Cc1ccc(CN2CCSc3ccc(C(=O)N4CCN(c5cccc(C)c5C)CC4)cc32)cc1,.,-27%,.,17%,-35%[59 µM],-21%
CC(=O)Nc1ccc(S(=O)(=O)Nc2nc3ccccc3nc2N2CCCC2)cc1,18,-11%,0,39%,-28%[59 µM],-6%
CCN1CCN(CC(O)COC(c2ccccc2)c2ccccc2)CC1 (stereo unspecified),0,-5%,13,35%,8%,.
Cc1ccc(NNC(=S)Nc2ccc(C(C)C)cc2)c(C)c1,-24,14µM*,-29,22µM*,11µM*,35µM*
CN(C)CC(CCCCC(CN(C)C)C(=O)c1ccccc1)C(=O)c1ccccc1 (stereo unspecified),-2,-26%,3,22%,50µM*,-20%
O=C(COc1coc(CN2CCc3ccccc3C2)cc1=O)Nc1ccc(Cl)cc1,3,-26%,6,29%,-10%[0.501 µM],-18%
CCN1CCN(C2=C(NS(=O)(=O)c3ccc(C)cc3)C(=O)c3ccccc3C2=O)CC1,-18,-35%,-16,6%,40µM*,?
COc1ccc(CNC(=O)Cn2c(=O)nc(-c3ccccc3F)c3cc(Cl)ccc32)cc1OC,.,-14%,.,5%,-20%[59 µM],-19%
COC(=O)C/C(C)=N/Nc1ccc(S(=O)(=O)N2CCCC2)cc1[N+](=O)[O-],-16,-32%,.,-1%,45µM*,?
CC(=O)c1cn(CCC(C)C)c(=O)[nH]c1=O,-1,-5%,0,97%,4%[59 µM],6%
Nc1nc(-c2ccccn2)nc(N)c1Cc1ccccc1F,-74*,?,-90*,42%,0%,6.3µM*
CCCOc1ccc(N2C(=O)CC(SCCc3nc4ccccc4[nH]3)C2=O)cc1 (stereo unspecified),-4,-19%,3,54%,-4%,-14%
O=[N+]([O-])c1ccc(NN=Cc2cccc(O)c2)nc1,-4,-24%,-7,-15%,.,.
CC(C)Oc1ccc(CCc2nnc(SC(C)C(=O)O)n2-c2ccccc2)cc1 (stereo unspecified),-5,56µM*,3,26%[57 µM],.,2%
Cc1cc([N+](=O)[O-])nn1CC(=O)Nc1nc2ccccc2s1,1,-22%,-9,27%,?,-21%
Oc1c(C(c2ccc(Cl)cc2Cl)N2CCN(c3ccccc3)CC2)sc2nc(-c3ccco3)nn12 (stereo unspecified),.,-28%,.,22%,11µM*,-15%
O=C1CCCC2=C1C(c1ccc(O)c(O)c1)Nc1ccc3ccccc3c12 (stereo unspecified),-3,28µM*,1,?,.,.
Cc1sc2ncnc(NCCN3CCOCC3)c2c1C,-1,1.6µM*,3,-50%,8.9µM*,50µM*
O=C([C@H]1O[C@@H](n2ccc(=O)[nH]c2=O)[C@H](O)[C@@H]1O)N(CCC1=CCCCC1)CC1CC1,20,.,33,.,.,.
Cc1ccc2oc(C(=O)N(Cc3ccc(N(C)C)cc3)CC3CCCO3)c(C)c2c1 (stereo unspecified),?,50µM*,?,?,28µM*,11µM*
Cc1ccc(/C=C/C(=O)NCc2ccccn2)o1,-2,50µM*,0,?,?,45µM*
O=C(COc1ccc(F)cc1)Nc1ccc(S(=O)(=O)N(Cc2ccccc2)c2ccccc2)cc1,.,-10%,.,78%,36%[59 µM],11%
COc1c(Br)cc(Br)cc1/C=N/n1c(C)nnc1C,1,40µM*,0,?,-34%[12.7 µM],-4%
COc1ccc(-n2c(SCC(=O)N3CCN(c4ccccc4)CC3)nc3c(c2=O)SCC3)cc1,-1,-27%,-11,7%,45µM*,-37%
COc1ccccc1N1CCN(C2CCCN(C(=O)c3cc(C4CC4)on3)C2)CC1 (stereo unspecified),0,-12%,0,61%,-6%,-11%[57.1 µM]
Cc1ccc(-n2cccc2C(=S)N=P(N(C)C)(N(C)C)N(C)C)cc1,-11,35µM*,5,-27%,?,?
COc1nccnc1NS(=O)(=O)c1ccc(NC(=S)NC(=O)c2ccc(F)c(F)c2)cc1,-8,-14%,-2,-2%,50µM*,?

# From PubChem
